Rv3671c protease – inhibitors of M. tuberculosis serine protease Rv3671c | P9WHR9 | inhibition, % at 5.96 µM | actives 0.048% (n = 320,000) | AID 2606; in the data active = inhibition above about 38%;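 note: extracellular domain of Rv3671c used as enzyme; 0% = enzyme with DMSO and 100% = no enzyme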
Target sequence (P9WHR9 whole entry, looked up, the tested form may be a part): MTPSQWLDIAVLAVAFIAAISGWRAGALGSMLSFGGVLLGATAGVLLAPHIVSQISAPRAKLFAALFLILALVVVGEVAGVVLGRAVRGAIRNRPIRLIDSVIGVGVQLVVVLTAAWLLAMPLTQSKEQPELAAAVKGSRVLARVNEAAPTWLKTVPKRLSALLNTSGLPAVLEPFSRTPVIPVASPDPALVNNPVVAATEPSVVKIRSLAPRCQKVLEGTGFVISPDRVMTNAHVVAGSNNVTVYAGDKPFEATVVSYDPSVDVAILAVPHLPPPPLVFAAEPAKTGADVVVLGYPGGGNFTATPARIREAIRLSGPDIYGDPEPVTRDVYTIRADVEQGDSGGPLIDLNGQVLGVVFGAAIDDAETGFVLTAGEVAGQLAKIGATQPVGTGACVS
DUSP3 inh – inhibitors of human VHR1 phosphatase (DUSP3). P51452. actives 0.52% (n = 290,000). recombinant VHR phosphatase, pNPP absorbance. inhibition, % at 13.3 µM; in the data active = inhibition above about 50%
Mtb UGM inh – blocks M. tuberculosis UGM enzyme | inhibition, % at 10 µM | actives 0.06% (n = 320,000) | purified UGM, fluorescence polarization probe displacement; in the data active = inhibition above about 10%, passing the limit was not always enough
Mtb betalactam – beta-lactam sensitization of Mtb H37Rv. M. tuberculosis H37Rv growth with meropenem, percent inhibition. inhibition, % at 25 µM. actives 0.27% (n = 330,000). AID 434955; call rule not given here;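 note: growth measured after seven days incubation then overnight dye step; 0% = bacteria only wells and 100% = bacteria with antibiotic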
Mtb hypoxia rep – reduces hypoxia-regulated biosensor signal in M. tuberculosis. actives 0.1% (n = 300,000). fluorescence inhibition, % (concentration not given with the values). AID 1159583. M. tuberculosis hypoxia-regulated fluorescent reporter, fluorescence; in the data active = fluorescence inhibition mostly above about 23%, no sharp cut-off; inactive = mostly below about 17%
* marks the source's active call; other numbers are inactive results; / = not tested or not shown. An excerpt weighted towards active compounds, which were near 0.59% of everything screened.

SMILES | Rv3671c protease | DUSP3 inh | Mtb UGM inh | Mtb betalactam | Mtb hypoxia rep
CCOC(=O)c1ccc(NC(=O)Cn2ncc(Cl)c(Cl)c2=O)cc1 | -17 | 3 | -2 | 100 | 36*
Cc1nn(C)c(C(=O)Nc2ccc(Br)cc2F)c1Br | -5 | -4 | 0 | -4 | -6
O=c1/c(=C\c2cccnc2)sc2nc3ccccc3n12 | / | 4 | / | / | /
Cc1cccc(S(=O)(=O)NCCc2cn3ccccc3n2)c1 | 13 | 10 | -2 | 10 | 9
O=C(N/N=C/c1cccc([N+](=O)[O-])c1)c1cc(-c2ccc3c(c2)OCO3)n[nH]1 | 1 | 51* | 0 | 1 | /
CCOc1ccc2oc(C(=O)OCC(=O)NCc3ccc(OC)cc3)c(C)c2c1 | -25 | / | 1 | -2 | 32*
CCOC(=O)c1sc(NNC(=O)c2ccc(C)cc2)nc1C | 6 | -3 | -2 | -1 | -11
CCC(=O)Nc1ccc(C(=O)Cn2ncc(Cl)c(Cl)c2=O)cc1 | -3 | 10 | 6 | -4 | /
CCCCN(C(=O)CSc1nnc(-c2ccccc2)o1)c1c(N)n(CCC)c(=O)[nH]c1=O | -2 | / | -2 | 5 | 30*
O=Cc1c(Cl)nc2ccccn2c1=O | 6 | -5 | 0 | 1 | 0
CCN(CC)CCN(C(=O)c1ccccc1OC)c1nc2ccc(F)cc2s1 | -13 | 2 | -1 | 0 | 5
CCOC(=O)N1CCC(NC(=O)c2ccc3nc4ccccc4c(=O)n3c2)CC1 | / | 38 | / | / | -7
CCn1c(=N)n(CC(=O)OC)c2ccccc21 | 5 | 56* | 3 | -5 | 6
Cc1ccc(CNC(=O)CCS(=O)(=O)c2ccc3c(c2)NC(=O)C(C)S3)cc1 (stereo unspecified) | 2 | -2 | -1 | -1 | -4
CC(C)N1CC(C(=O)Nc2cccc([N+](=O)[O-])c2)CC1=O (stereo unspecified) | 9 | 56* | -2 | -3 | -2
Cc1cc(NN=Cc2ccccc2O)c2ccccc2n1 | / | / | / | / | 72*
CCCCN(C(=O)c1ccco1)c1c(N)n(CCC)c(=O)[nH]c1=O | 1 | / | 2 | -2 | 28*
Cc1ccc(-c2cc(-c3ccccc3)nc(Cl)n2)cc1 | -10 | 30 | 1 | 93 | 10
COc1ccc(CNc2nc3ccccc3n2CCN2CCOCC2)cc1 | 1 | 18 | 1 | -3 | -6
CC(=O)Nc1c2c(nn1-c1ccccc1C)CS(=O)(=O)C2 | 9 | 57* | 2 | -6 | -8
CCN1CCN(CCCNC(=O)c2ccc(NC(=O)C3=CSCCO3)cc2)CC1 | 1 | 52* | -2 | 6 | -15
Cc1[nH]c2ccc(C(=O)NCCCN3CCCCC3)cc2c1C | 5 | 57* | 0 | -6 | -3
COCc1ccc(C(=O)N2CCC(CCC(=O)Nc3cccc(C)c3)CC2)s1 | -4 | 5 | 1 | -3 | 1
COc1ccc(-c2cc(C(=O)Nc3ccc(F)cc3F)no2)cc1 | -15 | 55* | 2 | 5 | 3
COc1cc(C=NNC(=O)c2cc[n+]([O-])cc2)cc(OC)c1OC | / | / | / | / | 15
SMILES | Rv3671c protease | DUSP3 inh | Mtb UGM inh | Mtb betalactam | Mtb hypoxia rep
COCCn1c(SCC(=O)Nc2ccccc2F)nnc1-c1ccoc1C | 1 | 38 | -1 | -3 | 23
CCc1cc(CNC(=O)c2ccc(OC)c(OC3CCN(C(C)C)CC3)c2)on1 | -4 | 57* | 2 | -4 | -10
COc1cccc(NC(=O)NNS(=O)(=O)c2ccc(OC)cc2OC)c1 | / | 50* | 0 | 3 | 7
CC(C)(C)c1ccc(-c2csc(NNC3=NCCCCC3)n2)cc1 | 2 | 55* | 1 | -12 | 6
Nc1nc(CN2CCN(Cc3ccccc3)CC2)nc(N2CCCc3ccccc32)n1 | 5 | 54* | -2 | 81 | -2
O=C1Nc2ccccc2/C1=N/N=C/c1ccc(-c2ccc([N+](=O)[O-])cc2)o1 | / | 54* | / | / | /
Cc1ccc(-c2nc(S(=O)(=O)c3ccc(C)cc3)c(N(C)C)o2)cc1 | 2 | -2 | -1 | -3 | -15
CC(=O)c1c(C)[nH]c(C(=O)N2CCN(c3ccccn3)CC2)c1C | -5 | 57* | 0 | -8 | 0
CCOC(=O)C1=C(C)N=c2sc(=Cc3cccc([N+](=O)[O-])c3O)c(=O)n2C1c1ccc(OC)cc1OC (stereo unspecified) | / | / | / | / | 41*
O=C(Nc1ccccc1Br)c1cc(=O)c2ccccc2o1 | -1 | 36 | 0 | 4 | 5
c1ccc(-c2csc(Nc3ncccn3)n2)cc1 | -12 | 55* | 4 | 8 | -6
O=C1CC(Sc2ncccc2C(=O)O)C(=O)N1 (stereo unspecified) | 0 | -3 | 1 | -8 | 0
